# The supplement of paper PMC10338343
# ± gives the standard deviation.
# System: MILI (PIWIL2) piRISC loaded with L1MC piRNA (26 nt)
# Experiment: pre-steady-state target cleavage rate (min^-1); guide: L1MC piRNA 5'p-UAACUAAAUACUAUGCAAGCUGUAGG; MIWI and MILI are mouse PIWI proteins and EfPiwi is from a freshwater sponge; tags in brackets are library labels; higher = faster piRNA-guided slicing of the target
# Conditions: auxiliary factor: 500 nM mouse GTSF1
# Method in brief: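 The pre-steady-state cleavage rate was derived from a burst-and-steady-state fit of Cleave-'n-Seq data. For these assays, 1 nM active affinity-purified piRISC loaded with a single synthetic guide was mixed with […] a transcribed, DNA-blocked target RNA library in HEPES–potassium acetate buffer at 33 °C, with or without 500 nM GTSF1 partner protein, for 0–8 or 0–960 min. Sequencing counts of uncleaved targets were normalised to depth and to weakly complementary targets, and k3 was capped at 0.0001 min^-1 after three trials were pooled.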
# 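Note: 1 nM active piRISC with 0.1 nM target library at 33 °C single turnover.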
row,Sequence,pre-steady-state target cleavage rate
1,UCCUGGAUCACGUUGCAUAGUAUUUAGAAA,0.128 ± 0.022
2,UCCUGGAUCAGCUUGCAUAGUAUUUGAGUUA,0.222 ± 0.036
3,UCCUGGAUGAGCAUGCAUAGUAAUUAGUUA,0.156 ± 0.021
4,UCCUGGAUGUGCUUGCAUAGUAUUUAUGUUA,0.109 ± 0.021
5,UCCUGGAUCAGCUUGCAUAGUAUUAACUUA,0.0348 ± 0.011
6,UCCUGGAACUGCUUGCAUAGUAUUUACUUA,0.0984 ± 0.027
7,UCCUGGAUGUCGAUGCAUAGUCUUUAGUUA,0.0205 ± 0.0056
8,UCCUGGAUGUGCUAGCAUAGUAAUUAGUUA,0.0614 ± 0.011
9,UCCUGGAUGUCGAUGCACAGUAUUUAGUUA,0.0311 ± 0.0057
10,UCCUGGAACAGGAAGCAUAGUAUUUAGUAA,0.146 ± 0.013
11,UCCUGGAUGUCCUUGCGUAGUAUUUAGUUA,0.0231 ± 0.0068
12,UCCUGGAUGUCGAUGCAUAGUGAUUUAGUUA,0.00445 ± 0.0044
13,UCCUGGAUCAGCUUGCAUCGUAUUUAGUUA,0.0942 ± 0.012
14,UCCUGGAUGUGCUUGCAUUGUAUAUAGUUA,0.0696 ± 0.012
15,UCCUGGUACAGCUUGCAUAGUUAAUAGUUA,0.0312 ± 0.01
16,UCCUCCUACAGCUUGAUAGUAUUUAGUUA,0.147 ± 0.014
17,UCCUGGUACAGCUUGCAUAGUUUUUAGUUA,0.0505 ± 0.013
18,UCCUGCUACAGCUUGCUUAGUAUUUAGUAA,0.119 ± 0.015
19,UCCUGGUACAGCUUGCAUAGUACUUAGUUA,0.187 ± 0.029
20,UCCUGGAUGUCGUUGCAUUGUAUUUAGUUA,0.0197 ± 0.0048

row,Sequence,pre-steady-state target cleavage rate
1,UCCUGGAUCAGCUUGCAUAGUAUAAAGUUA,0.171 ± 0.018
2,UCCUCCUAGCAGCUUGCAUAGUAUUUAGUUA,0.295 ± 0.018
3,UCCUGGAUCAGCUUGCAUAGAUUUUAGUUA,0.0267 ± 0.007
4,UCCUGGAACAGCUUGGUUAGUAUUUAGUUA,0.213 ± 0.02
5,UCCUGGAUGUCCUUGCAUAGUAAAUAGUUA,0.034 ± 0.0081
6,UCCUGGAUGUCCUCGCAUAGUAUUUAGUUA,0.0711 ± 0.01
7,UCCUGGAUGUGCUUGCAGAGUAUUUAGUUA,0.0463 ± 0.009
8,UCCUGGAUGUGCUUGCAAUGUAUUUAGUUA,0.0104 ± 0.005
9,UCCUGGAACUCGUUGCAUAGUAUUUAGUAA,0.165 ± 0.021
10,UCCUGCUACAGCUUGCAUAGUAUAUAGUUA,0.227 ± 0.029
11,UCCUGGAUGAGCAUGCAUAGUUUUUAGUUA,0.0197 ± 0.0099
12,UCCUGGAUGAGCUAGGAUAGUAUUUAGUUA,0.131 ± 0.021
13,UCCUGGAUGAGCUUGCAUUGUAUAUAGUUA,0.0992 ± 0.012
14,UCCUGGAUCAGCUUGCAUAGUAUUUAGUA,0.263 ± 0.019
15,UCCUCGUACAGGUUGCAUAGUAUUUAGUUA,0.249 ± 0.01
16,UCCUGGAUGAGGUUGCAUAGUUUUUAGUUA,0.00694 ± 0.0049
17,UCCUGGUACAGCUUGCAUAGUCAUUUAGUUA,0.0147 ± 0.0072
18,UCCUGGAUGUGCAUGCAUAGUAAUUAGUUA,0.0501 ± 0.008
19,UCCUGGAUGUCGAUGCAUAGUAUUAAGUUA,0.122 ± 0.017
20,UCCUGGUACAGUCUUGCAUAGUAUUUAGUUA,0.254 ± 0.033
